Assay outcomes: PubChem BioAssay, Center for Chemical Genomics, University of Michigan
Dicer processing: human Dicer pre-microRNA cleavage inhibition. Q9UPY3. cat-ELCCA pre-miR-21 Dicer processing, chemiluminescence; active compounds read high. z-score at 25 µM. 47,000 compounds, 6% hits. AID 1347074; in the data active means z-score above about 3, passing the limit was not always enough;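 further: plate controls were vehicle for no effect and no enzyme for full effect; higher signal means more uncleaved substrate so more Dicer inhibition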
Target sequence (Q9UPY3 whole entry, looked up): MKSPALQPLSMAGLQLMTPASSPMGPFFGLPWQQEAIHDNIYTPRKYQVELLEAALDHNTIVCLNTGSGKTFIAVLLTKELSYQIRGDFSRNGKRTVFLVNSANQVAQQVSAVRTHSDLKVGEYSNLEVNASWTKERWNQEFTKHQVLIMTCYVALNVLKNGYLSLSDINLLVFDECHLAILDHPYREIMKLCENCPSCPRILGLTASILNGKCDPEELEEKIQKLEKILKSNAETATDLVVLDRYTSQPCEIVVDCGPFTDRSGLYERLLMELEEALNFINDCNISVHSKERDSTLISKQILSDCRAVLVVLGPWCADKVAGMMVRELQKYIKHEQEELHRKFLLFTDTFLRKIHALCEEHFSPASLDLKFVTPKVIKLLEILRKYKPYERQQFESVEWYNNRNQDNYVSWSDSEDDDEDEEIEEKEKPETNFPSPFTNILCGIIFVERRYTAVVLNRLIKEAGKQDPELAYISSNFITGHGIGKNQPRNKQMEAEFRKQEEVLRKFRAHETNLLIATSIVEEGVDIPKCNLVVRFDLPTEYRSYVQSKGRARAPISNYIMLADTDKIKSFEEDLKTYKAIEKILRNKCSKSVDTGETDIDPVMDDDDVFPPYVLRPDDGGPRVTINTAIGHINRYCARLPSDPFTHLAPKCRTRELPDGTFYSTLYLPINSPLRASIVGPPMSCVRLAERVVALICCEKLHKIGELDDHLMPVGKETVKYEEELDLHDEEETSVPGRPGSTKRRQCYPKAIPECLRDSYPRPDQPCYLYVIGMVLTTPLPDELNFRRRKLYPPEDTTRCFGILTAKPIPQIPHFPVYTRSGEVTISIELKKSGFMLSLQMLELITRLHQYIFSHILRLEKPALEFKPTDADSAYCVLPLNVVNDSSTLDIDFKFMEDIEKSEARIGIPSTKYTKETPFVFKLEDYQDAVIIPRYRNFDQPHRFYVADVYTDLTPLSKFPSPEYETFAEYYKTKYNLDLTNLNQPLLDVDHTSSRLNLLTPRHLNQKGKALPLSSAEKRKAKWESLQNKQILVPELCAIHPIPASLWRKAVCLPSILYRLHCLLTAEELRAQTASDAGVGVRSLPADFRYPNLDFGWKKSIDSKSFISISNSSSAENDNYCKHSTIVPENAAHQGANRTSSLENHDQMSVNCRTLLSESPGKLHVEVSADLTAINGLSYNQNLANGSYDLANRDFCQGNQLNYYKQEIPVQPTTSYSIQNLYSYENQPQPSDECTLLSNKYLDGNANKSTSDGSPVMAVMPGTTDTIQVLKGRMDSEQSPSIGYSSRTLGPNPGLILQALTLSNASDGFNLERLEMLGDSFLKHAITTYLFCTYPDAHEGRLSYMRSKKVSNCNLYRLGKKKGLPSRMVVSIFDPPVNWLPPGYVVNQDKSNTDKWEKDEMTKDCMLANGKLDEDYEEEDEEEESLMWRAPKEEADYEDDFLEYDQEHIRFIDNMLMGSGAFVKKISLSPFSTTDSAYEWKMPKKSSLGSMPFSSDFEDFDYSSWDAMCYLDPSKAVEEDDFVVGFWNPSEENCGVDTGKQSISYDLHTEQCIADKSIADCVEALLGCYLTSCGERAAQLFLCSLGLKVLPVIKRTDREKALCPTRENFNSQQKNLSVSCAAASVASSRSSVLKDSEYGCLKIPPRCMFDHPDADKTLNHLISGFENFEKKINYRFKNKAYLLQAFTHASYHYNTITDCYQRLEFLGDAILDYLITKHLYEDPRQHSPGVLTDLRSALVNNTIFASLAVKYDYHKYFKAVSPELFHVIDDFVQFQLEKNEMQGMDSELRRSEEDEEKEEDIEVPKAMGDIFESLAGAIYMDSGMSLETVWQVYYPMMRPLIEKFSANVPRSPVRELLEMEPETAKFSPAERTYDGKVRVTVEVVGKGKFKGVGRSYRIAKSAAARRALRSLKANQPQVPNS
* = called active by the depositor. The sample as a whole holds a higher share of hits than the screen did.

SMILES | Dicer processing
C=CCNC(=S)NNC(=O)c1sc2nnc(-c3ccccc3)c(-c3ccccc3)c2c1N | 15.6
Oc1ccccc1/C=N/c1nc(-c2ccccc2Cl)cs1 | 0.87
Cn1c(-c2cccc(Br)c2)cnc1NCc1ccccc1 | 3.84*
COc1ccc(C2=NN(C(=O)CCCC(=O)O)C(c3ccc(Cl)cc3)C2)cc1OC (stereo not given) | -1
COc1ccccc1NC(=O)CSC1=NCCS1 | 4.2*
CC1(C)CC(=O)C2=C(C1)OC1CCCCC21 (stereo not given) | 3.42*
O=C1c2ccccc2-c2c1c1ccccc1c(=O)n2CC1CC1 | -0.55
Cc1ccc(C(=O)Cn2c3ccccc3n3nc(C)c(=O)nc23)cc1 | 0.01
COc1cccc(C2CC(=O)NC(SCc3ccccc3)=C2C#N)c1 (stereo not given) | 0.04
O=c1[nH]c2c(sc3nnc(-c4ccccc4)c(-c4ccccc4)c32)c(=O)n1-c1cccc(Cl)c1 | 2.75
CCCn1c(NCc2cccs2)nc2ccccc21 | 3.15*
Cn1c(NCc2ccco2)nc2c1c(=O)n(Cc1ccccc1)c(=O)n2C | 0.09
Cn1c(=O)n(C)c2cc(S(=O)(=O)Nc3ccc(C(=O)O)cc3)ccc21 | 0.33
COC(=O)c1cccc([N+](=O)[O-])c1-c1c(C(=O)OC)cccc1[N+](=O)[O-] | -0.32
COc1cc(CCC(C)NCc2ccccc2)ccc1O (stereo not given) | -1.24
CCOC(=O)c1cc(CC)sc1NC(=O)CC#N | 0.27
COc1ccc(COC(=O)C2=C(C)NC3=C(C(=O)CCC3)C2c2cc3c(cc2Cl)OCO3)cc1 (stereo not given) | 4.24*
FC(F)(F)c1cc(-c2ccc(Cl)cc2)nc2cc(C3CC3)nn12 | -0.53
O=[N+]([O-])c1ccsc1NCc1ccccc1 | -1.12
COC(=O)c1ccc(-n2ncnc2-c2cccc(Br)c2)cc1 | 2.31
CCOc1cc(C2C(C(=O)OCc3ccccc3)=C(C)NC3=C2C(=O)CCC3)ccc1O (stereo not given) | -0.37
CCOC(=O)NNC(=S)Nc1cccc(C)c1 | 3.78*
O=C(NCCCCCCNC(=O)NCc1ccccc1)NCc1ccccc1 | -0.41
CCOC(=S)SCc1c(F)cccc1Cl | 4.26*
CC(C)Oc1cc(O)c2c(=O)c(-c3ccc(O)cc3)coc2c1 | 1.66
SMILES | Dicer processing
COCCN1C(=O)C(=O)/C(=C(\O)c2ccc(Cl)cc2)C12C(=O)N(C)c1ccccc12 (stereo not given) | -0.97
O=C(Oc1ccccc1/C=N/N=C1\SCC(=O)N1c1cccc(F)c1)c1ccc(Cl)cc1 | 1.61
O=C1CC(Nc2ccc(N3CCCCC3)cc2)C(=O)N1c1ccccc1F (stereo not given) | 3.31*
COCCCn1c(SCC(=O)NNC(=O)C(Cl)(Cl)Cl)nnc1-c1ccc(C(C)(C)C)cc1 | -4.3
CO/N=C(\C(=O)N[C@@H]1C(=O)N2C(C(=O)OC(C)OC(C)=O)=C(COC(N)=O)CS[C@H]12)c1ccco1 (stereo not given in full) | -0.74
O=C(CSc1nc2ccccc2nc1N1CCOCC1)NC1CC1 | 2.46
Clc1ccc(CSC2=NCN(C3CC3)CN2)cc1Cl | -1.8
CC(C)(Oc1ccc(Cl)cc1)C(=O)Nc1sc2c(c1C(N)=O)CCC2 | -3.43
CCOC(=O)[C@@H](N)Cc1ccccc1 | -0.77
CN1C/C(=C\c2ccccc2)C(=O)/C(=C/c2ccccc2)C1 | -1.55
CC1=C(C(=O)OCCc2ccccc2)C(c2ccccc2F)C2=C(CC(C)(C)CC2=O)N1 (stereo not given) | 0.12
CCOC(=O)/C(C#N)=C/c1ccc(-c2ccccc2)cc1 | 1.19
Cn1ccnc1SCC(=O)Nc1nc2ccccc2s1 | -0.98
CNNC(=S)Nc1ccc(OC)cc1 | 1.47
Cn1c(=O)c2c(nc(CN3CCCCC3)n2CCN2CCOCC2)n(C)c1=O | -2.24
Cn1c(/C=C/c2ccc3c(c2)OCO3)nc2ccccc2c1=O | 6.24*
NC1=NC(c2ccccc2O)n2c(nc3ccccc32)N1 (stereo not given) | 3.56*
NC(=O)c1sc2nc3c(cc2c1N)CCCCC3 | 0.84
COC(=O)CNC(=O)CSC(C)C | 8.24
O=C1CSC(=S)N1CCc1ccccc1 | -0.6
Cc1ccnc(NC(c2ccccc2F)c2ccc3cccnc3c2O)c1 (stereo not given) | 4.34
CC(C)(C)c1ccc(COc2ncnc3cc(Cl)ccc23)cc1 | -1.01
C=CCN(c1ccccc1C1=N/C(=C\c2ccc(Cl)cc2)C(=O)O1)S(=O)(=O)c1ccc(C)cc1 | -0.31
Clc1ccc(Cn2nnc(N3CCCCC3)n2)cc1 | 14.5
O=C(CC1(O)C(=O)N(Cc2cccc(F)c2)c2ccccc21)c1ccccn1 (stereo not given) | 2.11
SMILES | Dicer processing
Cc1cc2nc(-c3ccc(N)cc3)oc2cc1C | 0.76
Cc1cc(C)c(NC(=S)NC(C)(C)C)c(C)c1 | 0.01
CC(=O)Nc1cc2cc(NS(=O)(=O)c3ccc(Cl)cc3)ccc2oc1=O | -0.32
COc1cccc(C2C(C(=O)OCc3ccccc3)=C(C)NC3=C2C(=O)CC(C)(C)C3)c1OC (stereo not given) | -0.01
COc1ccc(C2C(C#N)=C(N)Oc3cc(O)ccc32)cc1C (stereo not given) | -0.6
O=C(O)c1ccccc1SC1CC(=O)N(c2ccccc2Cl)C1=O (stereo not given) | -0.76
Cc1nc(C(F)(F)F)c(C(=O)O/N=C(\N)c2cccc(C(F)(F)F)c2)s1 | 0.55
Cc1cccnc1N1C(=O)C2C3c4ccccc4C(c4ccccc43)C2C1=O (stereo not given) | 0.69
Cc1nc(N2CCN(Cc3ccc4c(c3)OCO4)CC2)[nH]c(=O)c1CCC(C)C | 3.74*
COc1ccc(C2Nc3c(C)cc(C)cc3-c3cc(C)nn32)cc1O (stereo not given) | 4.35*
O=[N+]([O-])c1cc(-c2cnc3ccccc3n2)ccc1Sc1ccc(Cl)cc1 | -0.9
Cc1noc(/C=C/c2ccc(OCc3ccsc3C#N)cc2)c1[N+](=O)[O-] | -3.15
CCOC(=O)c1cc(-c2ccccc2)sc1NC(=O)Nc1ccccc1 | -2.54
Cc1ccc2nc(-c3cc(N)ccc3Cl)oc2c1 | 4.01*
COc1ccc(C(Nc2ccccn2)c2ccc3ccc(C)nc3c2O)cc1OC (stereo not given) | 0.29
O=C(Nc1ccc(Cl)cc1)Sc1ccccc1Cl | -0.51
O=C(NCCCn1ccnc1)C1CC(c2cccc(Br)c2)=NO1 (stereo not given) | 3.49*
CCOC(=O)c1c(CN(CC)CC)oc2ccc(OC)cc12 | 0.26
COc1ccc(OC)c(N2C(=O)c3cccc4cccc(c34)C2=O)c1 | 5.7*
N#Cc1c(-c2cccs2)cc(-c2cccs2)nc1OCC(=O)c1ccc(-c2ccccc2)cc1 | 2.51
CCOC(=O)c1cnc(-c2cccs2)nc1NNC(=O)c1ccc(Cl)cc1 | -0.55
CNS(=O)(=O)c1cc(C(F)(F)F)ccc1Cl | -1.62
CC(C)C(NC(=O)OCC1c2ccccc2-c2ccccc21)C(=O)O (stereo not given) | -1.29
CCOc1ccc2nc(NC3=NCN(CCCN4CCOCC4)CN3)nc(C)c2c1 | 3.75*
N#CC(=C1SCCCCS1)S(=O)(=O)c1ccc(Cl)cc1 | 0.36
SMILES | Dicer processing
CCNc1c2c(nc3ccccc13)CC(C)(C)CC2=O | 3.05*
COc1ccc(C2CC(=O)C3=C(C2)NC(C)=C(C(=O)OC(C)C)C3c2ccccc2OC)cc1OC (stereo not given) | 1.03
Fc1ccc(Cn2c(-c3cncs3)nc3ccccc32)cc1 | 2.43
CCOC(=O)C(O)(NC(=O)c1ccccc1Cl)C(F)(F)F (stereo not given) | 0.08
NC(=O)CCOC1CCN(C(c2ccccc2)c2ccccc2)CC1 | -0.29
COc1ccc2nc(C)cc(N3CCOCC3)c2c1 | -0.9
CSC(N)=Nc1csc(C(F)(F)F)c1-c1ccccc1 | 1.57
